# This excerpt belongs to a sample that is enriched for hits.
# Cruzain inh noDet – qHTS Assay for Promiscuous and Specific Inhibitors of Cruzain (without detergent); Potency, µM, actives largely listed as inhibitors; Cruzipain (Trypanosoma cruzi), P25779; hit rate 2.3% among 200,000; purified cruzain, Z-FR-AMC fluorescence, no detergent; active = well fitted curve in the direction sought with a large enough effect; inconclusive = small, poorly fitted or top-dose-only effect, or another doubt; inactive = no such curve, though single readings can be large; an effect the other way counts as inactive or inconclusive; also: nearly all actives have a fitted effect of over 40% in size
# Target sequence (P25779 123-467 limits assumed): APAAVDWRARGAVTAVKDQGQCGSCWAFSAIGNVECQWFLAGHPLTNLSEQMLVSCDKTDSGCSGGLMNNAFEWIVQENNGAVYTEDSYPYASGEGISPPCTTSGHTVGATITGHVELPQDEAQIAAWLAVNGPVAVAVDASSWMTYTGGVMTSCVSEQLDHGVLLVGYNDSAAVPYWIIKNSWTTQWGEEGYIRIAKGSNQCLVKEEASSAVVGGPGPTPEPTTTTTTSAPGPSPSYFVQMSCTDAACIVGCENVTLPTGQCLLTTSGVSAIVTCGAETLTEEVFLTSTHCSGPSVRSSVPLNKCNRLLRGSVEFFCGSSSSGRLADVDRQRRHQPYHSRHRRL
#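 Detergent-free condition (0.00005% Triton X-100) in acetate buffer pH 5.5 with DTT. 1.5 nM enzyme and compound were pre-mixed 15 min, then 2 uM Z-FR-AMC substrate added; reaction progress from fluorescence change between first and third reads (60 s).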
# NS1 inh – qHTS Assay for Inhibitors of Influenza NS1 Protein Function. Potency, µM (series often up to 46.1 µM). hit rate 0.4% among 270,000. AID 2326, 2010; also: actives are rising curves; nearly all actives have a fitted effect of over 50% in size
#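 Read-out: OD600 growth recovery of NS1-expressing budding yeast. Cells grown overnight at 30C in -URA glucose medium, washed, resuspended and diluted 1:100 in 2% galactose assay medium, pH 6.0. Same strain lacking NS1 served as positive control.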
# Cruzain Triton – qHTS Assay for Promiscuous and Specific Inhibitors of Cruzain (with detergent) | Potency, µM, most hits filed as inhibitors | hit rate 0.43% among 200,000 | Cruzipain (Trypanosoma cruzi), P25779 | purified cruzain, Z-FR-AMC fluorescence, 0.01% Triton | AID 1478, 2009; active = well fitted curve in the direction sought with a large enough effect; inconclusive = small, poorly fitted or top-dose-only effect, or another doubt; inactive = no such curve, though single readings can be large; an effect the other way counts as inactive or inconclusive; also: nearly all actives have a fitted effect of over 40% in size
#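 Purified cruzain (1.5 nM final) was preincubated with compounds for 15 min at room temperature in 100 mM sodium acetate pH 5.5, 5 mM DTT, 0.01% Triton X-100. Reaction started with 2 uM Z-FR-AMC; AMC fluorescence change over 60 s gave activity.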
# Flu NS1 inh – Assay for Inhibitors of Influenza NS1 Protein Function: Hit Validation; shares compounds with NS1 inh; influenza NS1 function cell assay, 15-point titration; activity change, negative = inhibition, % at 32.9 µM; 1,400 tested, under 10 active; AID 492980, 2010
# Hits are given with their value; n = inactive; u = inconclusive; x = no result shown. Unless noted, calls follow the shape of the full dose curve.
SMILES,Cruzain inh noDet,NS1 inh,Cruzain Triton,Flu NS1 inh
C[N+]1(NCC[N@@+]2(C)CCc3ccccc3C2)CCCCC1,n,n,n,x
COc1cc(C)ccc1OCCn1c(-c2ccc(Cl)cc2)nc2ccccc2c1=O,n,x,n,x
Cc1c(NC(=O)OCCNC(=O)COc2ccc(Cl)cc2Cl)sc(=S)n1C,n,u,n,n
O=C(/C=C/c1ccccc1)c1ccc(NC2=NCCCS2)cc1,u,n,n,x
Cc1ccc(-c2noc(C3CCCN(C(=O)c4ccccc4Br)C3)n2)o1 (configuration not stated),x,u,x,n
O=C(CSc1nccn1Cc1ccc2c(c1)OCO2)Nc1ccccc1F,n,x,n,x
CCOC(=O)c1sc(N2N=C(C)C(N=Nc3cccc(C)c3)C2=O)nc1C (configuration not stated),x,n,x,x
Clc1ccc(-c2csc(N3CCC(c4ccccc4)C3)n2)cc1 (configuration not stated),n,n,n,x
COc1ccc(/C=N/NC(=O)c2cc(-c3ccccc3OC)nc3ccccc23)cc1COC(C)=O,n,n,n,x
C/C(=N\Nc1nc2ccc(Cl)cc2o1)c1ccccc1,x,8.9µM,x,u
Cc1cc2cc(CN3C(=O)c4ccccc4C3=O)ccc2[nH]1,n,u,n,n
CCOC(=O)c1cc(-c2ccccc2)sc1NC(=O)CN1C(=O)NC(CC)(c2ccc(F)cc2)C1=O (configuration not stated),10µM,11µM,n,n
Cc1c(C(=O)N(Cc2nccn2C)C(C)C)oc2c(F)cccc12,x,n,x,x
Cc1cc(C)nc(SCCc2cccc[n+]2C)n1,n,n,n,x
CCOC(=O)C1=C(C)Nc2sc(C(=O)c3ccc(F)cc3)c(N)c2C1c1ccc(C(=O)OC)cc1 (configuration not stated),u,u,n,x
COc1ccc(/C=C2/C(=O)N(c3c(F)c(F)c(F)c(F)c3F)N=C2C)cc1,x,11µM,x,n
CCOC(=O)N1CCc2c(sc3c2c(=O)n(Cc2ccccc2)c(=O)n3CC(=O)Nc2cccc(CC)c2)C1,n,x,n,x
Nc1cc(=O)[nH]c(SCC(=O)Nc2ccc(Cl)c(Cl)c2)n1,n,2.5µM,n,n
Cc1ccc(Cl)cc1,n,x,n,x
CCc1nnc(NC(=O)CSc2nc3c([nH]c4ccccc43)c(=O)n2-c2ccc(OC)cc2)s1,n,x,n,x
COc1cccc(C2=NOC(C(=O)Nc3ccc(OC)c(OC)c3)C2)c1 (configuration not stated),n,n,n,x
Cc1nc(NC2CCCCC2)c2nc(-c3ccccc3)n(CC3CCN(C)CC3)c2n1,n,x,n,x
Cc1onc(-c2ccccc2)c1C(=O)Nc1nnc(N(C)Cc2ccccc2)s1,u,7.9µM,n,n
CCCCCCN(C(=O)CCCCCN1C(=O)NC(c2ccc(-c3ccccc3)cc2)C(C(=O)OCc2ccccc2)=C1C)C(C(=O)NCCCC)c1ccc(OCC(=O)OC)c(C(=O)OC)c1 (configuration not stated),x,11.2µM,x,n
O=[N+]([O-])c1ccccc1S(=O)(=O)Oc1ccccc1/C=N/n1cnnc1,n,20µM,n,n
SMILES,Cruzain inh noDet,NS1 inh,Cruzain Triton,Flu NS1 inh
O=C(NCc1ccccc1F)C1CCCN(S(=O)(=O)c2ccc(-n3cnnn3)cc2)C1 (configuration not stated),x,n,x,x
COc1ccc(N(CC(=O)NCCC(C)C)C(=O)c2snc(C(=O)NC3CCCCC3)c2N)c(OC)c1,x,13µM,x,n
O=C(/C=C1\NC2(CCCC2)Cc2ccccc21)C(=O)N/N=C/c1ccc(O)c(O)c1,n,18µM,n,n
COc1cccc(N=Cc2nc(-c3ccccc3)oc2OC(C)=O)c1,x,n,x,x
Cc1cc(NC(=O)c2cccc(S(=O)(=O)N(C)C)c2)n(-c2ccccn2)n1,u,13µM,n,n
S=c1[nH]c2ncccc2o1,n,n,n,x
CCOc1cc2c(C#N)c(N3CCCCC3)nc(N)c2c(N)n1,n,n,n,x
Cc1ccc(-n2ncc3c(NCCCn4ccnc4)ncnc32)cc1,n,x,n,x
Cc1ccc(CCN2CC(C(=O)NC3CCCC3)CC2=O)cc1 (configuration not stated),n,u,n,n
O=C(Nc1ccccc1)c1ccc(Br)c(S(=O)(=O)N2CCCCC2)c1,n,x,n,x
S=c1[nH]c2cc(Cl)c3cccnc3c2o1,x,4µM,x,n
CCOc1ccc(-n2c(Cc3cc(=O)[nH]c(=O)[nH]3)nnc2SC(C)C)cc1,n,u,n,x
COc1ccc(N=Cc2nc(-c3ccccc3)oc2OC(C)=O)cc1,x,n,x,x
CN(C)c1ccc(C(CNC(=O)c2ccccc2F)c2c[nH]c3ccccc23)cc1 (configuration not stated),u,n,n,x
Cc1cccc(-n2c(/C=C/c3c(C)[nH]c4ccccc34)nc3ccccc3c2=O)c1,n,x,n,x
O=C(CSc1nc2ccccc2o1)N1c2ccccc2Sc2ccccc21,u,n,n,x
Cc1ccc(C(=O)O)cc1NC(=S)NC(=O)C(c1ccccc1)c1ccccc1,n,u,n,n
COc1ccc(CCNC(=O)c2ccc3c(c2)c(C)c(C)n3Cc2ccc(F)cc2)c(OC)c1OC,n,x,n,x
COc1cccc(Cn2c(=O)c(-c3ccc(Cl)cc3)nc3cnc(OC)nc32)c1,n,x,n,x
O=C(NCc1ccccc1)c1ccc(CN2CCOCC2)cc1,n,u,n,n
Cc1cc(C)cc(NS(=O)(=O)c2ccc(NC(=S)NC(=O)c3cccs3)cc2)c1,25µM,13µM,n,n
Cc1ccccc1OCc1nc(-c2ccc(NC(=O)c3ccco3)cc2)no1,n,n,n,x
Cc1noc(C)c1-c1ccc2ncnc(NCc3cccnc3)c2c1,n,x,n,x
Cc1cccc(-c2nc3c4ccccc4nc(N4CCN(c5cc(C)ccc5C)CC4)n3n2)c1,n,x,n,x
Cc1nnc(NC(=O)CSc2ncnc3scc(-c4ccccc4)c23)s1,n,n,n,x
CC(C)C[C@H](NC(=O)c1nc[nH]c1C(=O)NCC(=O)OC(C)(C)C)C(=O)OCc1ccccc1,x,n,x,x
COc1ccc(C2CC(c3ccccc3)=NN2c2ccc(/C=N/NC(=O)c3ccncc3)cc2)cc1 (configuration not stated),n,n,n,x
CN(C)c1ccc(-c2ccc3ncnc(NC4CC4)c3c2)cc1,n,x,n,x
CCOc1cc(CNCCSc2nnnn2C)cc(Cl)c1OCc1ccc(Cl)cc1,n,x,n,x

# Screening data (PubChem BioAssay)
